Measured values published in PubChem BioAssay (NCATS).
Records with an inconclusive call do not appear. Entries that show only a call come without a potency. The source made the active and inactive calls. Unless noted, the call rests on the fitted dose curve.

How the values were obtained:
[1] = qHTS for Inhibitors of the Functional Ribonucleoprotein Complex (vRNP) of Lymphocytic Choriomeningitis Arenaviruses (LCMV): Viability assay - alamar blue signal for LCMV Primary Screen (AID 1347085; calls by dose curve; tested in HEK293 reporter line; further: nearly all actives have a fitted effect of over 80% in size; further: potency means the concentration at half of the fitted maximal effect)
[2] = target: Nucleoprotein (Lymphocytic choriomeningitis virus (strain Armstrong)) (UniProt P09992); test: qHTS for Inhibitors of the Functional Ribonucleoprotein Complex (vRNP) of Lymphocytic Choriomeningitis Arenaviruses (LCMV): LCMV Primary Screen - GLuc reporter signal (AID 1347086); further: nearly all actives have a fitted effect of over 70% in size; further: potency means the concentration at half of the fitted maximal effect
Sequence of Nucleoprotein (Lymphocytic choriomeningitis virus (strain Armstrong)) (P09992 whole entry, looked up): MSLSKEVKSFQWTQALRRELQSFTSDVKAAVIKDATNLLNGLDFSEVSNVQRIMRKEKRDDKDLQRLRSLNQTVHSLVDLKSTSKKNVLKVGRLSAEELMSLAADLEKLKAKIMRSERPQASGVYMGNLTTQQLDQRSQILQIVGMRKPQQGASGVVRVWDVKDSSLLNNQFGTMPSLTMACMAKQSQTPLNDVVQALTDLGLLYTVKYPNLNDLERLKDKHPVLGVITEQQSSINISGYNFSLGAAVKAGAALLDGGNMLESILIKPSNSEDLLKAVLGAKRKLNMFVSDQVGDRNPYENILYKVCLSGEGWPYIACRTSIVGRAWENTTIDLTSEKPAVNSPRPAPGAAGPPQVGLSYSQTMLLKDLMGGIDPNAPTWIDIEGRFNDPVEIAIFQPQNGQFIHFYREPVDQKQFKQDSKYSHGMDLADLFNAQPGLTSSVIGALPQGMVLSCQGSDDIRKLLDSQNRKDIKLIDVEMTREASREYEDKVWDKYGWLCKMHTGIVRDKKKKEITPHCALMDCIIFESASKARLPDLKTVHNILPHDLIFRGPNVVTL

[3] = Primary qHTS to identify inhibitors of SARS-CoV-2 cell entry (AID 1645846); settings: activity change, negative = inhibition: at 57.1 µM (top of the series) unless noted; further: nearly all actives have a fitted effect of over 45% in size; further: potency means the concentration at half of the fitted maximal effect
In short: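 Using luciferase-reporting pseudoviruses carrying Wuhan-Hu-1 spike, the screen tracks entry into stably ACE2-expressing cells over 48 hr. Activity is expressed relative to spike particles versus particles lacking any fusion protein.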

[4] = Inducers of the Endoplasmic Reticulum Stress Response (ERSR) in human glioma: Validation (AID 504836; active means well fitted curve in the direction sought with a large enough effect; an effect the other way counts as inactive or inconclusive)
In short: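 Stably transfected U87-MG human glioma cells carrying a GRP78-based luminescent sensor were seeded at 1000 cells/well, pin-dosed with compounds and incubated 16 h. Luciferase reagent was then added, and end-point luminescence was read after 10 min at room temperature.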

[5] = Cytotoxicity counterscreen for inhibitors of SARS-CoV-2 cell entry (AID 1645845); further: nearly all actives have a fitted effect of over 50% in size
In short: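 Expi293F/hACE2 cells seeded overnight; cpd pin-transferred in DMSO, 1 h preincubation, + media, 48 h 37 C 5% CO2; ATPLite 1step luminescence; normalized to cells and no cells.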

[6] = High Content Imaging Cell-Based qHTS for Inhibitors of the mTORC1 Signaling Pathway in MEF (Tsc2-/-, p53-/-) Cells (AID 2666; active means well fitted curve in the direction sought with a large enough effect; an effect the other way counts as inactive or inconclusive;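 further: percent of cells scored positive for phospho-rpS6 Ser235/236 immunostaining by imaging; potency means the concentration at half of the fitted maximal effect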)
In short: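 Read-out: % positive cells per well, with thresholds from highest- and lowest-signal wells, based on phospho-rpS6 (Ser235/236) intensity normalized to Hoechst nuclear stain. Cells: Tsc2-/-, p53-/- MEFs carrying empty vector; compound 24 hrs, 37 degree Celsius.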

[7] = High Content Imaging Cell-Based qHTS for Inhibitors of the mTORC1 Signaling Pathway in MEF Cells (AID 2667; active means well fitted curve in the direction sought with a large enough effect; an effect the other way counts as inactive or inconclusive; further: potency means the concentration at half of the fitted maximal effect)
In short: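 MEF (Tsc2-/-, p53-/-, WT Tsc2 re-expressed); cpd 24 h, 37 °C; PFA fix; Alexa-488 anti-p-rpS6 Ser235/236, PI, Hoechst; IN Cell imaging; Hoechst/Alexa-488 intensity ratio; % active cells, thresholds set from rapamycin and DMSO wells.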

[8] = Validation screen for inhibitors of Lassa infection (AID 463096); further: potency means the concentration at half of the fitted maximal effect
[9] = target: M-phase phosphoprotein 8 (Homo sapiens) (UniProt Q99549); test: qHTS Validation Assay for Inhibitors for MPP8 Chromodomain Interactions with Methylated Histone Tails (AID 488949; active means well fitted curve in the direction sought with a large enough effect; an effect the other way counts as inactive or inconclusive;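 further: 50 nM MPP8 with 50 nM peptide preformed then compounds added for 30 min; AlphaScreen signal from MPP8 chromodomain bound to biotinylated H3K9me3 peptide; top concentration of the series differs between compounds; nearly all actives have a fitted effect of over 55% in size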)
Sequence of M-phase phosphoprotein 8 (Homo sapiens) (Q99549 whole entry, looked up): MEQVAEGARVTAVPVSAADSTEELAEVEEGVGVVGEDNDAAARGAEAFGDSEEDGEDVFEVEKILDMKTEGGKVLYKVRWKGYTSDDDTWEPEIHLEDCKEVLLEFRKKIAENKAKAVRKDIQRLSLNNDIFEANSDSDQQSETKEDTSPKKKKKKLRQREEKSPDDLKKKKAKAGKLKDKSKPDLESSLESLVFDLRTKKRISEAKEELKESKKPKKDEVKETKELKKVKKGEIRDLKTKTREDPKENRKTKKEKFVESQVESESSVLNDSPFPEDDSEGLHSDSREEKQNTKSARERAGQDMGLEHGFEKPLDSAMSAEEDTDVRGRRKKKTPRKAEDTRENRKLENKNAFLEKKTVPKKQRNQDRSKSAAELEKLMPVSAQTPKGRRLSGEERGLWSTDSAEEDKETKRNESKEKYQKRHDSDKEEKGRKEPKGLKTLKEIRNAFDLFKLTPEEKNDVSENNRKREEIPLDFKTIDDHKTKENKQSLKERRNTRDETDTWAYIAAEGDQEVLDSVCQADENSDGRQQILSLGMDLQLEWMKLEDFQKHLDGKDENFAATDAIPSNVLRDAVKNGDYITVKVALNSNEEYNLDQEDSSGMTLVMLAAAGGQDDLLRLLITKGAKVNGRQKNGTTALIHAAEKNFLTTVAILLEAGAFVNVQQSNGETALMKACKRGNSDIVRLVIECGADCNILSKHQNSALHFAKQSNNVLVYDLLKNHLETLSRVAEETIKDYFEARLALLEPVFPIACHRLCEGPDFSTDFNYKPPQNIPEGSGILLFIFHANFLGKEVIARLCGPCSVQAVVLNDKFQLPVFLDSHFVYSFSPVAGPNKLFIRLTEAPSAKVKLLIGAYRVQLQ
In short: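 Chemiluminescent proximity assay: histidine-tag capture via nickel acceptor beads, biotin peptide via streptavidin donor beads. Protein and peptide each at 50 nM, pH 7.4, with 30 min incubations at room temperature for complex formation, compound exposure and bead binding.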

[10] = target: Glutaminase kidney isoform, mitochondrial (Homo sapiens) (UniProt O94925); test: qHTS for Inhibitors of Glutaminase (GLS): LOPAC Validation (AID 624146; active means well fitted curve in the direction sought with a large enough effect; an effect the other way counts as inactive or inconclusive;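 further: glutamate product detected by oxidase and peroxidase coupled Amplex red fluorescence gain; nearly all actives have a fitted effect of over 60% in size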)
Sequence of Glutaminase kidney isoform, mitochondrial (Homo sapiens) (O94925 whole entry, looked up, canonical isoform): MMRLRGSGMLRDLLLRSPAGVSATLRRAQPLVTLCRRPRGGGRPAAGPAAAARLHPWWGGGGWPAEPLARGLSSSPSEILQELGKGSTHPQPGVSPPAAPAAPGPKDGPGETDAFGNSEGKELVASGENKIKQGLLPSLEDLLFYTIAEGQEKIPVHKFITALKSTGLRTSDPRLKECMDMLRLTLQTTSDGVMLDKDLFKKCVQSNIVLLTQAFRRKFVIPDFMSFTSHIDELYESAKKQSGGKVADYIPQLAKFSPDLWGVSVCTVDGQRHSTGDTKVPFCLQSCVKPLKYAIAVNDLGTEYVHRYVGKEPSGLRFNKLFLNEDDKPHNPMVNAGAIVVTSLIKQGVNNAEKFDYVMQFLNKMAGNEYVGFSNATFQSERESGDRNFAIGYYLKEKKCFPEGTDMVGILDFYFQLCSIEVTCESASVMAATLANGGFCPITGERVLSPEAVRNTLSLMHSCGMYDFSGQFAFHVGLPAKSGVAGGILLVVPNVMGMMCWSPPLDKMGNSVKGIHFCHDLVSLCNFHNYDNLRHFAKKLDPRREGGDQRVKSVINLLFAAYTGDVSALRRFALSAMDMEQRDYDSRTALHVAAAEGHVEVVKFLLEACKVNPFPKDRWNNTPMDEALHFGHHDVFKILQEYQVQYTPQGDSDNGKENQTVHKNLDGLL
In short: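 Read-out is an Amplex red fluorescence increase coupled through glutamate oxidase and HRP, measured before and after 30 min room-temperature incubation. hKGA is in 45 mM KH2PO4 (pH 8.2) with 0.02% Tween-20; glutamine added as 1mM solution.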

[11] = Confirmatory qHTS for VERO E6 Cytotoxicity Assay: Counterscreen for SARS-CoV-2 CPE Assay (AID 1508605); further: nearly all actives have a fitted effect of over 60% in size
[12] = target: Alpha-galactosidase (Coffea arabica) (UniProt Q42656); test: Counterscreen for Glucocerebrosidase Inhibitors: qHTS Assay for Coffee Bean alpha-Galactosidase at pH 4.5 (AID 957; active means well fitted curve in the direction sought with a large enough effect; an effect the other way counts as inactive or inconclusive)
Sequence of Alpha-galactosidase (Coffea arabica) (Q42656 whole entry, looked up): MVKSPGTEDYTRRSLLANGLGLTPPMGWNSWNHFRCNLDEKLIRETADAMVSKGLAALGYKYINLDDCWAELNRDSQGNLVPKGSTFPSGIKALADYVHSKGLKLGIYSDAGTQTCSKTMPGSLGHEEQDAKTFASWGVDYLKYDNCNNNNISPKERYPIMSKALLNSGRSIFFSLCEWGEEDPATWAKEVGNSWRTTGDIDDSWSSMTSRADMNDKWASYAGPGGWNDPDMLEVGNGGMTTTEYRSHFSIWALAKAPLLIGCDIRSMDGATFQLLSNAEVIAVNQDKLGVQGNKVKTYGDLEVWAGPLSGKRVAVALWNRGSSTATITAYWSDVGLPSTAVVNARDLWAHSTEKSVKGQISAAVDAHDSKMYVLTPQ
In short: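 AC50 values derive from Hill-equation modeling of concentration-response data, normalized to no-enzyme and full-activity controls. The pH 4.5 citrate assay used 2 nM coffee bean enzyme and 80 uM fluorogenic substrate for 20 min.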

[13] = target: Alpha-galactosidase (Coffea arabica) (UniProt Q42656); test: Counterscreen for Glucocerebrosidase Inhibitors: qHTS Assay for Coffee Bean alpha-Galactosidase at pH 5.9 (AID 998; active means well fitted curve in the direction sought with a large enough effect; an effect the other way counts as inactive or inconclusive)
In short: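 Green coffee bean enzyme (2 nM final) was incubated with compounds (0.7 nM–77 uM) and 4-methylumbelliferyl alpha-D-galactopyranoside (80 uM) in citrate buffer pH 5.9, 20 min at room temperature. High-pH stop; fluorescence 365/440 nm; AC50 from Hill fits.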

## COc1ccc(C(=O)/C=C/c2ccc(OC)cc2OC)c(O)c1
[1]
  Potency: inactive
[2]
  Potency: inactive

## COc1ccc(-c2cc(=O)c3c(O)cc(O[C@@H]4O[C@H](CO[C@@H]5O[C@@H](C)[C@H](O)[C@@H](O)[C@@H]5O)[C@@H](O)[C@H](O)[C@@H]4O)cc3o2)cc1O
[2]
  Potency: 10.9 µM (active)

## COc1cc2c(NC3CCN(C(C)C)CC3)nc(C3CCCCC3)nc2cc1OCCCN1CCCC1
[1]
  Potency: 38.5 µM (active)
[3]
  Potency: 8.91 µM (active)

## Cc1ccc(S(=O)(=O)/C=C/C#N)cc1
[4]
  outcome: inactive
[1]
  Potency: inactive

## CC1(C)CNc2cc(NC(=O)c3cccnc3NCc3ccncc3)ccc21
[1]
  Potency: 34.3 µM (active)
[5]
  Potency: inactive
[3]
  Potency: inactive

## CCCC(=O)OCCC(C)C
[1]
  Potency: inactive
[2]
  Potency: inactive

## C[C@@]1(c2cc(-c3cncnc3)c(F)cc2F)CCSC(N)=N1
[1]
  Potency: 13.7 µM (active)
[5]
  Potency: inactive
[3]
  activity change, negative = inhibition: -2.33%

## COC1CC2C=C(C)C=CC=CC(=O)NC(c3ccccc3)CC=CCCC(O)CC(=O)C2=C1O (stereo not drawn)
[1]
  Potency: inactive
[2]
  Potency: inactive

## CC(C)=CCCC(C)=CCCC(C)=CCCC(C)=CCCC(C)=CCCC(C)=CCCC(C)=CCCC(C)=CCCC(C)=CCO
[1]
  Potency: 21.7 µM (active)

## CC(=O)O[C@@H]1[C@@H](O)C2OC3C=C(C)C(=O)[C@@H](O)[C@]3(CO)C1(C)C21CO1 (stereo partly drawn)
[1]
  Potency: 0.316 µM (active)

## CC12C(=O)OC(=O)C1(C)C1CCC2O1 (stereo not drawn)
[6]
  Potency: 9.27 µM (active)
[7]
  Potency: 4.65 µM (active)
[8]
  Potency: 10 µM (active)
[9]
  Potency: inactive
[4]
  outcome: inactive
[10]
  outcome: inactive
[1]
  Potency: 11.2 µM (active)

## C[C@@H]1CC=CC=CC=CC=C[C@@H](O[C@@H]2O[C@H](C)[C@@H](O)[C@H](N)[C@H]2O)C[C@@H]2O[C@](O)(C[C@@H](O)C[C@@H]3O[C@@H]3C=CC(=O)O1)C[C@H](O)[C@@H]2C(=O)O
[1]
  Potency: inactive

## CN(C)c1ccc2cc(C(=O)N[C@@H](CCCN=C(N)CCl)C(=O)NCc3ccccc3)ccc2c1
[1]
  Potency: 34.3 µM (active)
[5]
  Potency: inactive
[3]
  activity change, negative = inhibition: -26.4%

## CCCCCC(=O)N[C@@H](c1ccccc1)[C@@H](O)C(=O)O[C@H]1C[C@@]2(O)[C@@H](OC(=O)c3ccccc3)C3[C@](C)(C(=O)[C@H](OC(C)=O)C(=C1C)C2(C)C)[C@@H](O)C[C@H]1OC[C@@]31OC(C)=O (stereo partly drawn)
[1]
  Potency: inactive
[2]
  Potency: inactive

## O=S(=O)(NCCNCC=Cc1ccc(Br)cc1)c1cccc2cnccc12
[1]
  Potency: inactive
[2]
  Potency: inactive

## CC1(C)CC(=O)c2c(C(F)(F)F)nn(-c3ccc(C(N)=O)c(NC4CCC(OC(=O)CN)CC4)c3)c2C1 (stereo not drawn)
[1]
  Potency: 0.769 µM (active)
[2]
  Potency: 0.611 µM (active)
[11]
  Potency: inactive
[3]
  activity change, negative = inhibition: -89%

## CCC[C@H](N[C@@H](C)C(=O)N1[C@@H]2CCCC[C@H]2C[C@H]1C(=O)O)C(=O)OCC
[1]
  Potency: inactive
[5]
  Potency: inactive
[3]
  activity change, negative = inhibition: 1.44%

## COc1ccc(CCOC2OC(CO)C(OC(=O)/C=C/c3ccc(O)c(OC)c3)C(O[C@H]3O[C@@H](C)[C@H](O)[C@@H](O)[C@H]3O)C2O)cc1O (stereo partly drawn)
[1]
  Potency: inactive
[2]
  Potency: inactive

## O=C1Cc2c([nH]c3ccc(Br)cc23)-c2ccccc2N1
[12]
  outcome: inactive
[13]
  outcome: inactive
[4]
  outcome: inactive
[1]
  Potency: inactive
[2]
  Potency: inactive
